Test results taken from PubChem BioAssay (NCATS).
Unmarked numbers belong to inactive results. Inconclusive results are not listed. Entries that show only a call come without a potency. Active and inactive are the calls of the source. Calls come from the whole dose curve; as a rule, active = well fitted curve in the direction sought with a large enough effect; inconclusive = small, poorly fitted or top-dose-only effect, or another doubt; inactive = no such curve, though single readings can be large; an effect the other way counts as inactive or inconclusive.

What was measured:
[1] = Primary fluorescence-based thiol-reactive (MSTI) qHTS assay for identification of artifact compounds. (AID 1845221); note: nearly all actives have a fitted effect of over 65% in size; note: potency is the fitted concentration of half-maximal effect;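 for activity change, negative = thiol reactive: series mostly up to about 54 µM; thiol-reactive compounds lower the probe fluorescence signal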
How it was run: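 Compounds were incubated 1 h at room temperature in the dark with the MSTI probe (4 uM) in PBS pH 7.4, 2% DMSO. Signals were normalized between Acetyl-MSTI and MSTI.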

[2] = tested on: Nanoluciferase (engineered Oplophorus gracilirostris luciferase); experiment: Primary Nanoluciferase (NLuc) qHTS assay for identification of artifact compounds. (AID 1845222);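 note: NLuc secreted into diluted conditioned medium of S16 cells; series mostly up to about 54 µM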
How it was run: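 Using secreted nanoluciferase in S16 culture medium (0.22 um filtered, 1:55 dilution), compounds were preincubated 15 min at RT. Signal was generated with Nano-Glo reagent (1:100) over 5 min.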

[3] = Primary redox qHTS assay for identification of artifact compounds. (AID 1845223)
How it was run: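 Amplex Red (25 uM) and HRP (250 mU/mL) in HBSS, with compounds for 15 min, then 250 uM DTT for 30 min, room temperature, dark. Fluorescence 525/598 nm read; normalized to DMSO and 10 uM DA3003; Hill fit.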

SMILES | Potency [1] | Potency [2] | Potency [3] | activity change, negative = thiol reactive [1] | activity, negative = inhibition [2] | redox activity (% of DA3003) [3]
Cc1cccc(NC(=O)CN2CCC(c3ccccn3)CC2)c1 | inactive | inactive | inactive | – | – | –
C=C1[C@H]2CCC3[C@]4(C)CCC[C@@](C)(C(=O)O)C4CC[C@]3(C2)[C@H]1OC(C)=O (some centres undefined) | inactive | inactive | inactive | – | – | –
Cc1ncc(Cl)cc1NCc1ccc(C(=O)NC(CC2CCCC2)C(=O)NC2CC2)s1 (centres undefined) | inactive | inactive | inactive | – | – | –
CC(=O)OCC1=CCC2C(C)(C)CCCC2(C)C12CCC(C)(CC(=O)O)O2 (centres undefined) | inactive | inactive | inactive | – | – | –
CC1(C)CC[C@]2(C(=O)O[C@@H]3O[C@H](CO)[C@@H](O)[C@H](O)[C@H]3O)[C@H](O)C[C@]3(C)C(=CCC4[C@@]5(C)CC[C@H](O[C@@H]6OC[C@@H](O)[C@H](O)[C@H]6O)[C@@](C)(C(=O)O)C5CC[C@]43C)[C@@H]2C1 (some centres undefined) | inactive | inactive | inactive | – | – | –
Cc1occc(=O)c1O[C@@H]1O[C@H](CO[C@@H]2OC[C@](O)(CO)[C@H]2O)[C@@H](O)[C@H](O)[C@H]1O | inactive | inactive | inactive | – | – | –
Cc1c(-c2ccc3c(c2)OCO3)oc2ccc(C(O)C(C)O)cc12 (centres undefined) | inactive | inactive | inactive | – | – | –
COc1ccc(C2(O)c3c(ccc4c3OC(C)(CCC=C(C)C)C=C4)NC(=O)C2OC)cc1 (centres undefined) | inactive | inactive | inactive | – | – | –
COc1cccc2c1c(O)c(C(=O)N(C)c1ccc(C(F)(F)F)cc1)c(=O)n2C | inactive | inactive | inactive | – | – | –
CC(C)CC(=O)O[C@@H]1O[C@H](CO)[C@@H](O[C@H]2O[C@H](C)[C@@H](N[C@H]3C=C(CO)[C@@H](O[C@H]4O[C@H](CO)[C@@H](O[C@H]5O[C@H](CO)[C@@H](O[C@H]6O[C@H](CO)[C@@H](O)[C@H](O)[C@H]6O)[C@H](O)[C@H]5O)[C@H](O)[C@H]4O)[C@H](O)[C@H]3O)[C@H](O)[C@H]2O)[C@H](O)[C@H]1O | – | – | – | 7.36% [at 11.5 µM] | 0.158% [at 11.6 µM] | 4.39% [at 11.5 µM]
O=C(NC1Cc2ccccc2N(C[C@@H](O)CO)C1=O)c1cc2cc(Cl)sc2[nH]1 (some centres undefined) | inactive | inactive | inactive | – | – | –
C=CC1(C)C=C2CC[C@H]3[C@@](C)(C(=O)O)CCC[C@]3(C)C2CC1 (some centres undefined) | inactive | inactive | inactive | – | – | –
Nc1ncnc2c1C(=O)N(c1ccc(C3CCC(CC(=O)O)CC3)cc1)CCO2 (centres undefined) | inactive | inactive | inactive | – | – | –
COc1ccc([C@H]2OC[C@H]3[C@@H]2CO[C@@H]3c2ccc(O[C@@H]3O[C@H](CO)C(O)[C@H](O)[C@H]3O)c(OC)c2)cc1OC (some centres undefined) | inactive | inactive | inactive | – | – | –
CC1OC(OC2CCC3(C)C(CCC4(C)C3C=CC35OCC6(CCC(C)(C)CC63)CCC45C)C2(C)CO)C(OC2OC(CO)C(O)C(O)C2O)C(O)C1OC1OC(CO)C(O)C(O)C1O (centres undefined) | – | – | – | 34% [at 11.5 µM] | 3.75% [at 11.6 µM] | 12.4% [at 11.5 µM]
C=C1C(OC(C)=O)[C@@]23CCC4[C@](C)(C(=O)O)CCC[C@@]4(C)[C@]2(O)CC[C@H]1C3 (some centres undefined) | inactive | inactive | inactive | – | – | –
CC(=O)OCC(Cc1ccccc1)NC(=O)C(Cc1ccccc1)NC(=O)c1ccccc1 (centres undefined) | inactive | inactive | inactive | – | – | –
COc1ccc(-n2c(SCC#N)nc3sc4c(c3c2=O)CCCC4)cc1 | inactive | inactive | inactive | – | – | –
CC12CC34CC(O)C5C(CO)(CO)CC(=O)CC5(C)C3CC1C2C4 (centres undefined) | inactive | inactive | inactive | – | – | –
CC(C)=CCC[C@](C)(O[C@@H]1O[C@H](CO[C@@H]2O[C@@H](CO)[C@H](O)[C@H]2O[C@@H]2OC[C@@H](O)[C@H](O)[C@H]2O)[C@@H](O)[C@H](O)[C@H]1O)[C@H]1CC[C@]2(C)[C@@H]1[C@H](O)CC1[C@@]3(C)CC[C@H](O[C@@H]4O[C@H](CO)[C@@H](O)[C@H](O)[C@H]4O[C@@H]4O[C@H](CO)[C@@H](O)[C@H](O)[C@H]4O)C(C)(C)C3CC[C@]12C (some centres undefined) | – | – | – | 132% [at 11.5 µM] | 0% [at 11.6 µM] | -2.65% [at 11.5 µM]
C[C@@H]1CC[C@]2(C(=O)O)CC[C@]3(C)C(=CCC4[C@@]5(C)C[C@@H](O)[C@H](O)[C@@](C)(CO)C5CC[C@]43C)C2[C@H]1C (some centres undefined) | inactive | inactive | inactive | – | – | –
COc1cc(O)cc(C)c1C(=O)OC1C(CO)OC(n2ccc(=O)[nH]c2=O)C1OC(C)=O (centres undefined) | 9.22 µM (active) | inactive | inactive | – | – | –
CC(CCc1ccc(O)cc1)O[C@@H]1O[C@H](CO[C@@H]2OC(CO)[C@H](O)[C@H]2O)[C@@H](O)[C@H](O)[C@H]1O (some centres undefined) | inactive | inactive | inactive | – | – | –
